The values below come from PubChem BioAssay (NCI).

About 83,000 compounds went through this panel and 20% of them were active in at least one assay; those are over-represented in the sample as a whole.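 In brief: 96-well plates, 48 h treatment, single concentration, percent growth endpoint.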 Values without a mark were called inactive. Active and inactive are the calls of the source. Rule for the calls: active = growth percent below 10; inactive = the rest.

Some test systems named below: HCT-15 colon; HT29 colon; SNB-75 CNS; SNB-19 CNS; U251 CNS; PC-3 prostate; SK-MEL-5 melanoma; UACC-62 melanoma; LOX IMVI melanoma; SK-MEL-28 melanoma.
Assay in all cases: NCI-60 one-dose screen, 48 h (100 = growth as untreated, 0 = no growth, -100 = all killed)
Common to all, as to conditions: 10 µM unless noted

As to `CCCn1c2cc(OCc3cn(-c4ccc(Br)cc4)nn3)ccc2c2ccnc(C)c21`, the growth in the assay with HCT-15 colon is 73.5%; with HT29 colon it was 57.9%; in the assay with SNB-75 CNS, -1.81% (active); in the assay on SNB-19 CNS it was 53.8%; in the assay with U251 CNS it was 33.8%; in the assay with PC-3 prostate, 74.5%. Also, the growth in the assay with SK-MEL-5 melanoma was 76.8%; in the assay with UACC-62 melanoma it was 38.8%; in the assay with LOX IMVI melanoma it was 72.7%; with SK-MEL-28 melanoma, 80.3%.

For `CCCCc1ccc(N=Nc2ccc(OCC[N+](C)(C)C)cc2)cc1`, the growth in the assay on HCT-15 colon is 61%; with HT29 colon, 26.3%; with SNB-75 CNS, 15.4%; in the assay with SNB-19 CNS, 1.8% (active); in the assay with U251 CNS, -51.1% (active); in the assay with PC-3 prostate, 24.2%. For the same compound, the growth with SK-MEL-5 melanoma was 89.4%; with UACC-62 melanoma, 53.9%; with LOX IMVI melanoma, 33.6%; in the assay on SK-MEL-28 melanoma it was 88.9%.

As for `C#CCN1C(=O)c2ccccc2N(CC#C)C12CCN(Cc1cn(CC(=O)Nc3ccccc3C(N)=O)nn1)CC2`, the growth with HCT-15 colon is 86.8%; in the assay with HT29 colon it was 85.1%; in the assay on SNB-75 CNS it was 78.3%; with SNB-19 CNS it was 90.5%; with U251 CNS, 97.2%; with PC-3 prostate, 83.7%. Besides, the growth in the assay on SK-MEL-5 melanoma was 76.9%; in the assay with UACC-62 melanoma, 74.3%; in the assay on LOX IMVI melanoma, 87%; with SK-MEL-28 melanoma it was 93.4%.

On to `CCOC(=O)c1c(C)nc2c(c1N)/C(=C/c1cccs1)C(=O)N2Cc1ccccc1`, for which the growth is 19.5% in the assay with HCT-15 colon; 57.3% in the assay on HT29 colon; 72.6% in the assay on SNB-75 CNS; 68.1% in the assay on SNB-19 CNS; 49.8% in the assay on U251 CNS; 51.8% with PC-3 prostate. The growth in the assay on SK-MEL-5 melanoma is 83.8%; with UACC-62 melanoma, 67.6%; in the assay on LOX IMVI melanoma it was 36.4%; in the assay on SK-MEL-28 melanoma it was 90.2%.

With `COC(=O)/C=C/c1cc(OC(C)=O)c2c(c1)C(C(=O)OC)C(c1ccc(OC(C)=O)c(OC(C)=O)c1)O2` (stereo not given), the growth in the assay with HCT-15 colon is 7.82% (active); with HT29 colon, 11%; in the assay on SNB-75 CNS, 46.3%; in the assay on SNB-19 CNS, 23.1%; in the assay on U251 CNS, 7.2% (active); with PC-3 prostate, 12%. Also, the growth in the assay with SK-MEL-5 melanoma was -19% (active); in the assay on UACC-62 melanoma it was 32.6%; in the assay with LOX IMVI melanoma, 14.1%; in the assay on SK-MEL-28 melanoma, 50.5%.

Take `Cc1c(O)c(=O)ccn1-c1nc2ccccc2s1`: the growth in the assay with HCT-15 colon is 38.2%; with HT29 colon, 93.8%; with SNB-75 CNS it was 95.7%; with SNB-19 CNS it was 110%; in the assay on U251 CNS it was 84.1%; in the assay with PC-3 prostate, 90.4%. The growth in the assay with SK-MEL-5 melanoma is 96.2%; in the assay with UACC-62 melanoma it was 98.3%; with LOX IMVI melanoma, 86.7%; in the assay on SK-MEL-28 melanoma it was 107%.

As to `C#C[C@@]1(O)[C@@H](CO)O[C@@H](n2cc(-c3ccco3)c3c(N)ncnc32)[C@@H]1O`, the growth in the assay on HCT-15 colon was 59.3%; with HT29 colon it was 28.8%; with SNB-75 CNS it was 14.6%; in the assay on SNB-19 CNS, 94.4%; with U251 CNS it was 81.8%; with PC-3 prostate it was 49.1%. Further, the growth in the assay on SK-MEL-5 melanoma is 89%; in the assay with UACC-62 melanoma it was 80.2%; in the assay on LOX IMVI melanoma, 65.6%; with SK-MEL-28 melanoma, 93.2%.

Consider `O=CN1N=C(c2ccc(F)cc2)CC1c1cccc(Nc2ccnc3cc(C(F)(F)F)ccc23)c1` (stereo not given), for which the growth with HCT-15 colon was 58%; in the assay with HT29 colon, 47.8%; in the assay with SNB-75 CNS, 92%; in the assay with SNB-19 CNS, 63.9%; in the assay with U251 CNS, 53.2%; with PC-3 prostate it was 41.8%. Moreover, the growth in the assay with SK-MEL-5 melanoma was -15.2% (active); in the assay with UACC-62 melanoma, 53.4%; in the assay with LOX IMVI melanoma it was 40.2%; in the assay on SK-MEL-28 melanoma, 82.2%.

As to `COC(=O)c1cc2c3c(cc(O)c2[nH]1)N(C(=O)C1Cc2cc(OC)c(OC)c(OC)c2N1)CC3CCl` (stereo not given), the growth is 1.13% (active) with HCT-15 colon; -7.58% (active) in the assay with HT29 colon; -32.9% (active) with SNB-75 CNS; -52% (active) in the assay with SNB-19 CNS; -54.9% (active) in the assay on U251 CNS; -17.1% (active) in the assay with PC-3 prostate. The growth was -94.6% (active) in the assay on SK-MEL-5 melanoma, -61% (active) in the assay on UACC-62 melanoma, -94.2% (active) in the assay with LOX IMVI melanoma and -6.29% (active) in the assay with SK-MEL-28 melanoma.

Turning to `N#CC(C#N)=C1NC(c2ccccc2)=C(c2ccccc2)C(c2ccccc2Cl)=C1C#N`, the growth was 102% in the assay on HCT-15 colon; 80.4% in the assay on HT29 colon; 107% with SNB-75 CNS; 106% with SNB-19 CNS; 103% in the assay with U251 CNS; 87.8% with PC-3 prostate. The growth was 105% with SK-MEL-5 melanoma, 102% with UACC-62 melanoma, 91.5% in the assay with LOX IMVI melanoma and 114% in the assay with SK-MEL-28 melanoma.

As for `NC(N)=NC(N)=Nc1cc2ccccc2c2ccccc12`, the growth is 57.8% in the assay with HCT-15 colon; 12.6% in the assay on HT29 colon; 57.7% in the assay on SNB-75 CNS; 35.8% with SNB-19 CNS; 33.8% in the assay on U251 CNS; 24.4% in the assay with PC-3 prostate. For the same compound, the growth with SK-MEL-5 melanoma is 45.6%; with UACC-62 melanoma, 43.6%; with LOX IMVI melanoma it was 16.5%; in the assay on SK-MEL-28 melanoma it was 55.9%.

Consider `O=C(Nc1ccc(S(=O)(=O)NC2CCCCCC2)cc1)C(c1ccccc1)S(=O)(=O)c1ccc(F)cc1` (stereo not given), for which the growth in the assay on HCT-15 colon was 2.74% (active); with HT29 colon it was -14.1% (active); in the assay with SNB-75 CNS, 3.64% (active); in the assay on SNB-19 CNS, 26.2%; in the assay with U251 CNS, 12.6%; in the assay with PC-3 prostate, 7.69% (active). In addition, the growth with SK-MEL-5 melanoma was -36.4% (active); with UACC-62 melanoma, -9.75% (active); in the assay on LOX IMVI melanoma, 5.06% (active); in the assay with SK-MEL-28 melanoma, 1.46% (active).

For `Cc1ccc(C2CC(c3ccc(Nc4nc(NCCO)nc(NCCO)n4)cc3)=NN2c2ccc(Cl)cc2)cc1` (stereo not given), the growth in the assay on HCT-15 colon was 47%; in the assay on HT29 colon it was 30.5%; in the assay with SNB-75 CNS, 28.5%; in the assay with SNB-19 CNS, 75.5%; with U251 CNS, 36.3%; in the assay on PC-3 prostate it was 33.5%. In addition, the growth with SK-MEL-5 melanoma was 74.8%; with UACC-62 melanoma it was 81.2%; in the assay with LOX IMVI melanoma it was 40.9%; in the assay with SK-MEL-28 melanoma, 48.4%.

On to `O=C(Nc1nc(-c2ccccc2)cs1)c1cc(-c2ccc(Br)cc2)nc2ccccc12`, for which the growth is 33% in the assay with HCT-15 colon; 39.8% in the assay with HT29 colon; 85.1% in the assay with SNB-75 CNS; 79.2% in the assay with SNB-19 CNS; 42% in the assay on U251 CNS; 28.9% in the assay with PC-3 prostate. For the same compound, the growth in the assay with SK-MEL-5 melanoma is 54.8%; in the assay with UACC-62 melanoma, 50.5%; with LOX IMVI melanoma, 42.7%; in the assay on SK-MEL-28 melanoma it was 68.3%.

`O=C(/C(=C/c1ccc([N+](=O)[O-])cc1)SCc1ccc(F)cc1)c1ccc(Cl)cc1`: the growth was 5.41% (active) in the assay with HCT-15 colon; 8.59% (active) in the assay on HT29 colon; 83.3% with SNB-75 CNS; 47.4% in the assay with SNB-19 CNS; 0.994% (active) in the assay with U251 CNS; 47.4% with PC-3 prostate. Moreover, the growth is 54.2% with SK-MEL-5 melanoma, 37.5% with UACC-62 melanoma, 3.68% (active) in the assay with LOX IMVI melanoma and 93.1% in the assay on SK-MEL-28 melanoma.

As for `Nc1c(C(=O)Nc2cccc3ccccc23)sc2nc3c(cc12)CCCCCC3`, the growth is 24.6% in the assay with HCT-15 colon; 0.156% (active) in the assay with HT29 colon; 10.6% with SNB-75 CNS; 27.8% in the assay with SNB-19 CNS; 14.4% in the assay on U251 CNS; 35.1% in the assay with PC-3 prostate. In addition, the growth is 45.6% in the assay with SK-MEL-5 melanoma, 32.4% with UACC-62 melanoma, 49.1% with LOX IMVI melanoma and 65.8% in the assay with SK-MEL-28 melanoma.

For the compound `O=C(Nc1ccccc1)NS(=O)(=O)c1c[nH]c(=S)[nH]c1=O`, the growth in the assay with HCT-15 colon was 109%; with HT29 colon, 73.7%; with SNB-75 CNS, 89.2%; in the assay on SNB-19 CNS, 106%; in the assay with U251 CNS, 93.3%; with PC-3 prostate, 100%. Moreover, the growth is 104% with SK-MEL-5 melanoma, 99.5% in the assay on UACC-62 melanoma, 92.4% with LOX IMVI melanoma and 116% in the assay on SK-MEL-28 melanoma.

`COc1cc(C2=NNC(c3ccc(N(C)C)cc3)C2)cc(OC)c1OC` (stereo not given): the growth was 30.9% in the assay on HCT-15 colon; 6.34% (active) in the assay on HT29 colon; 37.8% in the assay with SNB-75 CNS; 8.5% (active) in the assay on SNB-19 CNS; 28.8% in the assay on U251 CNS; 29.3% in the assay on PC-3 prostate. The growth with SK-MEL-5 melanoma is -4.54% (active); in the assay on UACC-62 melanoma, 40.8%; in the assay with LOX IMVI melanoma it was 49.4%; in the assay with SK-MEL-28 melanoma, 79.4%.

For `COc1c(O)cc2oc3cc(O[C@@H]4OC(C)[C@@H](O)[C@H](O)C4O)c(CC=C(C)C)c(O)c3c(=O)c2c1CC=C(C)C` (stereo not given in full), the growth in the assay with HCT-15 colon is 85.1%; with HT29 colon, 84.3%; in the assay with SNB-75 CNS, 88.9%; in the assay on SNB-19 CNS, 102%; in the assay with U251 CNS it was 86.6%; in the assay on PC-3 prostate it was 74.9%. The growth was 91% in the assay on SK-MEL-5 melanoma, 96.9% in the assay with UACC-62 melanoma, 89.3% with LOX IMVI melanoma and 105% in the assay with SK-MEL-28 melanoma.

For the compound `O=C(CSC(=S)N1CCCCC1)Nc1ccccc1`, the growth was 99.1% with HCT-15 colon; 91.2% in the assay with HT29 colon; 93.1% in the assay on SNB-75 CNS; 99.6% in the assay with SNB-19 CNS; 97.6% in the assay on U251 CNS; 92.6% with PC-3 prostate. The growth in the assay with SK-MEL-5 melanoma is 97.5%; in the assay on UACC-62 melanoma, 91.6%; in the assay with LOX IMVI melanoma, 94.2%; in the assay on SK-MEL-28 melanoma, 104%.

For the compound `COc1ccc2nc(-c3ccc(OC)c(OC)c3)cc(-c3nnc(SCC(=O)Nc4ccc(/C(C)=N\O)cc4)n3-c3ccccc3)c2c1`, the growth in the assay on HCT-15 colon was 76.2%; in the assay on HT29 colon, 89.2%; in the assay with SNB-75 CNS, 77.3%; in the assay on SNB-19 CNS it was 84.3%; in the assay on U251 CNS, 78.3%; in the assay with PC-3 prostate, 60.7%. For the same compound, the growth in the assay on SK-MEL-5 melanoma is 71.7%; in the assay on UACC-62 melanoma, 71.1%; in the assay with LOX IMVI melanoma, -28.1% (active); in the assay on SK-MEL-28 melanoma, 111%.
